Source: PubChem
hNpr1 antagonist: antagonists of human natriuretic peptide receptor Npr1. P16066. HEK293 hNpr1 GloSensor cGMP, ANP-stimulated luminescence. Potency, µM (top dose mostly 46.3 µM), without a hit: top-dose activity change, negative = inhibition, usual class: inhibitors. 76,000 compounds, 1.6% hits. AID 1347048; calls by dose curve; also: nearly all actives have a fitted effect of over 60% in size
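HEK293 cells stably expressing human Npr1 and cGMP GloSensor pGS-40F, loaded 2 h with 2% GloSensor reagent, given compound 30 min at room temperature. Luminescence read before and 20 min after 0.1 nM hNppA.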
GPT2 inh: GPT2 alanine aminotransferase inhibition; Q8TD30; Recombinant GPT2, coupled pyruvate oxidase/HRP Amplex Red fluorescence; Potency, µM (series often up to 57.7 µM), for the others: at the highest dose activity change, negative = inhibition, hits mostly inhibitors; 100,000 compounds, 0.25% hits; AID 1671188; also: nearly all actives have a fitted effect of over 60% in size
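Recombinant GPT2 (10ng/uL) with 250uM a-KG and 2mM L-alanine, 30 min at room temperature, in HEPES pH 7.5 buffer. Pyruvate detected by pyruvate oxidase/HRP/Amplex Red fluorescence after 30 min in the dark; AOA (50uM) as positive control.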
NIH3T3 tox: cytotoxic compounds in NIH 3T3 cells; NIH 3T3 viability, CellTiter-Glo ATP luminescence, 48-72 h; Potency, µM (top dose mostly 96.7 µM), without a hit: at the top dose activity change, negative = cytotoxicity, hits mostly inhibitors; 94,000 compounds, 4.3% hits; AID 1345082; also: nearly all actives have a fitted effect of over 55% in size
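Viability of NIH 3T3 cells after 48 or 72 hr compound treatment at 37 °C was assessed by CellTiter-Glo, with luminescence imaged following a 10 min room-temperature step.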
Luciferase inh: Photinus pyralis luciferase inhibition. Potency, µM (doses to about 115 µM), actives largely listed as inhibitors. purified P. pyralis luciferase, luminescence, biochemical. 76,000 compounds, 2.5% hits. P08659; also: nearly all actives have a fitted effect of over 65% in size
Target sequence (P08659 whole entry, looked up): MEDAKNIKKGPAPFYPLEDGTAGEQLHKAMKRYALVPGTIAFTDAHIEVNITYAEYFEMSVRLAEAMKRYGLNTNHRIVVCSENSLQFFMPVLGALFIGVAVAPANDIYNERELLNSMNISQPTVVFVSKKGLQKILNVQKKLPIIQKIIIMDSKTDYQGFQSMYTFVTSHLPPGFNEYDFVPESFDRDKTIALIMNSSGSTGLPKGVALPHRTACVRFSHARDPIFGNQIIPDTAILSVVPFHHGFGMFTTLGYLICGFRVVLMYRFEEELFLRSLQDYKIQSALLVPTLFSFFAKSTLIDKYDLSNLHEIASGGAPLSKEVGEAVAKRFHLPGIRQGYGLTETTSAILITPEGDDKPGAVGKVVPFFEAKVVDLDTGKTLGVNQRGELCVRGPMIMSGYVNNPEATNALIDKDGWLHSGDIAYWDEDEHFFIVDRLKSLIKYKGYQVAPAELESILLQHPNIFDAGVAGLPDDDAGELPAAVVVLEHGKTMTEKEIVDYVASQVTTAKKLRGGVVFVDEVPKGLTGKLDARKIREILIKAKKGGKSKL
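Inhibitors were tested against purified firefly luciferase in a biochemical, low-substrate format (both substrates at 10uM) and luminescence measured with a CCD imager.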
HEK cytotox: HEK 293 cell cytotoxicity. HEK 293 viability, ATP luminescence (CellTiter-Glo), 48-72 h. Potency, µM (top dose mostly 115 µM), without a hit: at the top dose activity change, negative = cytotoxicity, most hits filed as inhibitors. 94,000 compounds, 6.6% hits. AID 1345083; also: nearly all actives have a fitted effect of over 60% in size
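Read-out: CellTiter-Glo ATP luminescence. Cells: HEK 293, 250 cells/well. Exposure: 48 or 72 hr, 37 degree Celsius.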
Starred values were filed as active, the others as inactive; [ ] = dose if it differs, or a comment. Rows were chosen to be rich in hits. Some 10% of all compounds tested hit in one or more screens of this group. Unless noted, calls follow the shape of the dose curve; as a rule, active = well fitted curve in the direction sought with a large enough effect; inconclusive = small, poorly fitted or top-dose-only effect, or another doubt; inactive = no such curve, though single readings can be large; an effect the other way counts as inactive or inconclusive. % is scaled to controls: 0 for no effect and ±100 for the full control effect; potency is read from the fitted curve at half-maximal effect.

CCCCc1cn(CC2CCN(C(=O)c3sc(C)nc3C)CC2)nn1 was read as hNpr1 antagonist 10%, GPT2 inh 0%, NIH3T3 tox -24%, Luciferase inh inactive and HEK cytotox -10%.
O=C1NC(=NC2CCCCC2)C2(CCCN(Cc3ccccc3)C2)N1c1cc(F)cc(F)c1 (centres undefined) was read as GPT2 inh inactive, NIH3T3 tox 35µM* and HEK cytotox inconclusive.
Screening CCCCc1cc(C[C@@H]2C[C@H](NC(=O)C(C)(C)C)C2(C)C)no1 returned hNpr1 antagonist -25%[70.6 µM], GPT2 inh inconclusive, NIH3T3 tox inconclusive, Luciferase inh inconclusive and HEK cytotox 71µM*.
For Cc1cnn(-c2cc(N3CCC(n4cc(C5CCCC5)nn4)CC3)ncn2)c1 the results were hNpr1 antagonist inconclusive, GPT2 inh -6%[11.5 µM], NIH3T3 tox inconclusive, Luciferase inh inactive and HEK cytotox 45µM*.
Screening CC1=C[C@@H](CC#N)[C@H](C(C)C)C[C@H]1CC(=O)N1CCC(C)CC1 returned hNpr1 antagonist -14%[70.6 µM], GPT2 inh 5%[88.5 µM], NIH3T3 tox inconclusive, Luciferase inh inactive and HEK cytotox 71µM*.
Screening NC(=O)C1(N2CCCCC2)CCN(c2nccc(-c3ccccn3)n2)CC1 returned hNpr1 antagonist 0%, GPT2 inh inconclusive, NIH3T3 tox -26%, Luciferase inh inactive and HEK cytotox 0%.
Screening COc1ccc(CN2CC3(COCC2=O)CN(c2ccccc2)C3)cc1F returned hNpr1 antagonist -18%[70.6 µM], GPT2 inh inactive, NIH3T3 tox inconclusive, Luciferase inh inactive and HEK cytotox inconclusive.
O=C(c1ccccn1)N1CC(Oc2ccc(F)c(F)c2)C1 was read as GPT2 inh 5%[88.5 µM], NIH3T3 tox -29%[138 µM] and HEK cytotox -29%[172 µM].
`CCCCn1ccc(N2CCC(c3ccccc3)CC2)c(Cl)c1=O` gave GPT2 inh -2%.
`Cc1cnc(C(=O)N[C@@H]2CCC[C@@H]2C(=O)Nc2ccc(C)c(F)c2)cn1` gave hNpr1 antagonist -1%, GPT2 inh -12%, NIH3T3 tox -17%, Luciferase inh inactive and HEK cytotox -19%.
`O=C(NCc1ccc(F)cc1)C1CCCN(Cc2cccc(-c3cccs3)c2)C1` (centres undefined) gave GPT2 inh -12%, NIH3T3 tox inconclusive and HEK cytotox 40µM*.
COc1ccc(-c2noc(CC3CCN(C(=O)c4cc(OC)c(OC)c(OC)c4)CC3)n2)cc1 was read as hNpr1 antagonist inconclusive, GPT2 inh 3%, NIH3T3 tox 13µM*, Luciferase inh inactive and HEK cytotox inconclusive.
`COc1ccc(CCN2Cc3cc(NC(=O)c4ccccc4OC)ccc3OCC2=O)cc1` gave hNpr1 antagonist -19%, GPT2 inh -1%, NIH3T3 tox inconclusive, Luciferase inh inactive and HEK cytotox inconclusive.
Screening Cc1ccc(CN2CCC3(CC2)CC(=O)N(c2ccccc2)c2ccccc2O3)cc1 returned hNpr1 antagonist 7%, GPT2 inh inactive, NIH3T3 tox 40µM*, Luciferase inh inactive and HEK cytotox 32µM*.
Screening O=C(NC1CCC1)C1CCN(C(=O)c2ccc(-c3cncnc3)cc2)CC1 returned GPT2 inh inactive, NIH3T3 tox -29% and HEK cytotox -25%.
Screening COc1ccccc1-c1ccc(C(=O)N2CCC(C(=O)N3CCC(Cc4ccccc4)CC3)CC2)cc1 returned GPT2 inh 4%, NIH3T3 tox 22µM* and HEK cytotox inconclusive.
Screening c1cc(Cn2ccc3c(N4CCOCC4)nc(-c4cn[nH]c4)cc32)ccn1 returned hNpr1 antagonist -7%[70.6 µM], GPT2 inh inactive, NIH3T3 tox inconclusive, Luciferase inh inactive and HEK cytotox -18%[172 µM].
`COc1ccc(C)cc1NC(=O)Cn1c(N2CCc3ccccc3C2)nc(C)cc1=O` gave hNpr1 antagonist 1%, GPT2 inh inactive, NIH3T3 tox -4%, Luciferase inh inactive and HEK cytotox -1%.
Screening CCC1Oc2ccc(NS(=O)(=O)c3ccccc3)cc2CN(Cc2ccc(F)cc2)C1=O (centres undefined) returned hNpr1 antagonist -5%, GPT2 inh inactive, NIH3T3 tox inconclusive, Luciferase inh inactive and HEK cytotox 35µM*.
`CC(=O)N1CCN(C(=O)c2cc(-c3ccccc3F)nc3c2cnn3C)CC1` gave NIH3T3 tox -18% and HEK cytotox 1%.
For Cc1noc(C)c1S(=O)(=O)N1CCOC[C@H](Oc2ccc(C(F)(F)F)cc2)C1 the results were hNpr1 antagonist -21%[70.6 µM], GPT2 inh -9%[88.5 µM], NIH3T3 tox inconclusive, Luciferase inh inactive and HEK cytotox 63µM*.
Cc1ccc([S+](=O)([O-])NC2CCN(Cc3cccc(-c4cccc(C)c4)c3)CC2)cc1 was read as GPT2 inh -8%, NIH3T3 tox 16µM* and HEK cytotox 25µM*.
`Cc1nnc2ccc(N3CCCC(NC(=O)C4CC4)C3)nn12` (centres undefined) gave NIH3T3 tox -11%[138 µM] and HEK cytotox 4%[172 µM].
For CC(C)(C)C(=O)NCC1CCN(Cc2nc(-c3ccccc3)no2)C1 (centres undefined) the results were hNpr1 antagonist 0%, GPT2 inh inactive, NIH3T3 tox -23%, Luciferase inh inactive and HEK cytotox -8%.
For Cc1[nH]c2c(c1C(=O)N1CCCC(CCc3ccc(F)cc3)C1)C(=O)CCC2 (centres undefined) the results were hNpr1 antagonist inconclusive, GPT2 inh -20%, NIH3T3 tox inconclusive, Luciferase inh inactive and HEK cytotox 32µM*.
O=C(Nc1ccccc1)N1CCCC(c2nc(C3CCOCC3)no2)C1 (centres undefined) was read as hNpr1 antagonist -2%, GPT2 inh inactive, NIH3T3 tox -3%, Luciferase inh inactive and HEK cytotox -5%.
Screening O=S(=O)(Cc1ccccc1)N1CCCC1Cc1noc(-c2cnccn2)n1 (centres undefined) returned GPT2 inh -2%, NIH3T3 tox 1% and HEK cytotox inactive.
`CCOC(=O)[C@H]1C[C@]2(CCCCN(CCOC)C2=O)N(C(=O)Cc2cccs2)[C@H]1c1ccco1` gave NIH3T3 tox inconclusive and HEK cytotox 79µM*.
For Nc1nc(C2CC(N)C2)cc(N2CCCN(Cc3cccs3)CC2)n1 (centres undefined) the results were hNpr1 antagonist 5%, GPT2 inh inconclusive, NIH3T3 tox inconclusive, Luciferase inh inactive and HEK cytotox 45µM*.
`COc1ccc(C(=O)NCCC2CCN(C(=O)Nc3ccc(C)c(F)c3)CC2)cc1` gave hNpr1 antagonist -25%, GPT2 inh 3%, NIH3T3 tox inconclusive, Luciferase inh 3.5µM* and HEK cytotox -23%.
